Data as given in PubChem BioAssay AID1159580 (chemical genetic matrix, 2015).
Where “and” joins values, the source holds several entries; their conditions need not be identical. Equal entries are not always repeated. The campaign covered roughly 5,500 compounds. About 2,000 (36%) were called active. Roughly 18% stayed inconclusive and do not appear here. No stated cut-off is given here; in the data, active means normalized growth mostly below about 0.91 (no sharp cut-off); inconclusive means no clear call, values can overlap the other calls; inactive means mostly above about 0.92. Some of the results follow.

Experiment: chemical genetic growth profiling, strain panel (AID 1159580);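 further: tested at 20 µM; growth read once vehicle control cultures reached saturation at 30 °C; 1 = growth at the plate median or of vehicle wells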
Conditions: S. cerevisiae deletion strains, growth OD

Measured: normalized growth

COC(=O)[C@@H]1OC(=O)C2OC23[C@@]1(C)CCC1[C@]2(C)C(C[C@@H](O)[C@]13C)C(C)(C)[C@H](OC(C)=O)C[C@@H]2OC(C)=O (stereo not given in full)
inactive: locus YAL021C, strain ccr4, stronger effect = lower value 1 | locus YAL026C, strain drs2, stronger effect = lower value 1.01 | locus YAL030W, strain snc1, stronger effect = lower value 1 | locus YBL061C, strain skt5, stronger effect = lower value 1 | locus YBR009C, strain hhf1, stronger effect = lower value 1.03 | locus YBR021W, strain FUR4, stronger effect = lower value 0.993 | locus YBR023C, strain chs3, stronger effect = lower value 0.997 | locus YBR171W, strain sec66, stronger effect = lower value 0.995 | locus YBR229C, strain ROT2, stronger effect = lower value 1.01 | locus YBR231C, strain swc5, stronger effect = lower value 1.01 | locus YBR279W, strain paf1, stronger effect = lower value 1 | locus YCL011C, strain gbp2, stronger effect = lower value 1.01 | locus YCL016C, strain dcc1, stronger effect = lower value 1 | locus YCL029C, strain bik1, stronger effect = lower value 1.01 | locus YCL069W, strain vba3, stronger effect = lower value 0.996 | locus YCR088W, strain abp1, stronger effect = lower value 0.991 | locus YDL005C, strain med2, stronger effect = lower value 0.987 | locus YDL035C, strain GPR1, stronger effect = lower value 1.05 | locus YDL040C, strain nat1, stronger effect = lower value 1 | locus YDL074C, strain BRE1, stronger effect = lower value 1.06 | locus YDL101C, strain DUN1, stronger effect = lower value 1.02 | locus YDL134C, strain PPH21, stronger effect = lower value 1.02 | locus YDL185W, strain tfp1, stronger effect = lower value 1.01 | locus YDL192W, strain arf1, stronger effect = lower value 1.01 | locus YDR001C, strain nth1, stronger effect = lower value 0.997 | locus YDR069C, strain doa4, stronger effect = lower value 1.01 | locus YDR101C, strain arx1, stronger effect = lower value 1.03 | locus YDR137W, strain rgp1, stronger effect = lower value 1.03 | locus YDR150W, strain NUM1, stronger effect = lower value 1.01 | locus YDR159W, strain sac3, stronger effect = lower value 0.985 | locus YDR162C, strain NBP2, stronger effect = lower value 1.03 | locus YDR195W, strain ref2 0.988 | locus YDR297W, strain sur2, stronger effect = lower value 0.989 | locus YDR318W, strain mcm21, stronger effect = lower value 0.995 | locus YDR334W, strain swr1, stronger effect = lower value 1 | locus YDR335W, strain msn5, stronger effect = lower value 1 | locus YDR388W, stronger effect = lower value 1.01 | locus YDR392W, strain spt3, stronger effect = lower value 1.01 | locus YDR502C, strain sam2, stronger effect = lower value 1 | locus YEL003W, strain gim4, stronger effect = lower value 1 | locus YEL037C, strain rad23, stronger effect = lower value 1 | locus YEL061C, strain CIN8 (second series), stronger effect = lower value 0.986 | locus YEL061C, strain CIN8, stronger effect = lower value 1.01 | locus YER015W, strain faa2, stronger effect = lower value 0.994 | locus YER016W, strain bim1, stronger effect = lower value 1 | locus YER110C, stronger effect = lower value 0.995 | locus YER111C, strain swi4, stronger effect = lower value 1 | locus YER155C, strain BEM2 (second series), stronger effect = lower value 1.01 | locus YER155C, strain BEM2, stronger effect = lower value 0.989 | locus YER167W, strain BCK2, stronger effect = lower value 1.02 | locus YFR010W, strain ubp6, stronger effect = lower value 1.02 | locus YGL078C, strain dbp3, stronger effect = lower value 1.01 | locus YGL086W, strain mad1, stronger effect = lower value 0.996 | locus YGL167C, strain pmr1, stronger effect = lower value 1 | locus YGL173C, strain kem1, stronger effect = lower value 1 | locus YGL227W, strain vid30, stronger effect = lower value 1.01 | locus YGL240W, strain doc1, stronger effect = lower value 1 | locus YGL248W, strain PDE1, stronger effect = lower value 1.01 | locus YGL253W, strain hxk2, stronger effect = lower value 1.01 | locus YGR135W, strain pre9, stronger effect = lower value 0.971 | locus YGR252W, strain gcn5, stronger effect = lower value 0.966 | locus YHR013C, strain ard1, stronger effect = lower value 0.989 | locus YHR027C, strain rpn1, stronger effect = lower value 1 | locus YHR030C, strain SLT2, stronger effect = lower value 0.998 | locus YHR079C, strain IRE1 (second series), stronger effect = lower value 1 | locus YHR079C, strain IRE1, stronger effect = lower value 1.01 | locus YHR094C, strain hxt1, stronger effect = lower value 1.01 | locus YHR129C, strain ARP1, stronger effect = lower value 0.999 | locus YHR142W, strain chs7, stronger effect = lower value 1 | locus YHR200W, strain rpn10, stronger effect = lower value 1.01 | locus YIL066C, strain RNR3, stronger effect = lower value 1.03 | locus YIL073C, strain SPO22, stronger effect = lower value 1.03 | locus YIL125W, strain kgd1, stronger effect = lower value 0.997 | locus YIR030C, strain dcg1, stronger effect = lower value 0.992 | locus YJL092W, strain hpr5, stronger effect = lower value 0.997 | locus YJL095W, strain BCK1 (second series), stronger effect = lower value 0.989 | locus YJL095W, strain BCK1, stronger effect = lower value 1 and 0.991 | locus YJL115W, strain asf1, stronger effect = lower value 0.995 | locus YJL129C, strain trk1, stronger effect = lower value 0.995 | locus YJL134W, strain LCB3, stronger effect = lower value 1.01 | locus YJL154C, strain vps35, stronger effect = lower value 1.01 | locus YJL164C, strain tpk1, stronger effect = lower value 1.02 | locus YJL166W, strain qcr8, stronger effect = lower value 1.01 | locus YJL168C, strain set2, stronger effect = lower value 0.998 | locus YJL187C, strain SWE1 (second series), stronger effect = lower value 1 | locus YJL187C, strain SWE1, stronger effect = lower value 1.01 | locus YJR066W, strain TOR1, stronger effect = lower value 0.913 | locus YKL009W, strain mrt4, stronger effect = lower value 0.998 | locus YKL068W, stronger effect = lower value 1 | locus YKL085W, strain MDH1 (second series), stronger effect = lower value 0.999 | locus YKL085W, strain MDH1, stronger effect = lower value 0.999 | locus YKL160W, strain elf1, stronger effect = lower value 1 | locus YKL190W, strain CNB1, stronger effect = lower value 1.01 | locus YKR001C, strain vps1, stronger effect = lower value 1.01 | locus YKR026C, strain gcn3, stronger effect = lower value 0.993 | locus YKR091W, strain srl3, stronger effect = lower value 0.999 | locus YLL001W, strain dnm1, stronger effect = lower value 1.01 | locus YLL026W, stronger effect = lower value 0.998 | locus YLL041C, strain sdh2, stronger effect = lower value 0.995 | locus YLR027C, strain aat2, stronger effect = lower value 1.01 | locus YLR039C, strain RIC1, stronger effect = lower value 1.12 | locus YLR058C, strain SHM2, stronger effect = lower value 1.02 | locus YLR102C, strain apc9, stronger effect = lower value 1 | locus YLR113W, strain HOG1, stronger effect = lower value 1.08 | locus YLR221C, strain rsa3, stronger effect = lower value 0.999 | locus YLR258W, strain gsy2, stronger effect = lower value 1.01 | locus YLR262C, strain YPT6 (second series), stronger effect = lower value 0.997 | locus YLR268W, strain sec22, stronger effect = lower value 1.02 | locus YLR320W, strain mms22, stronger effect = lower value 1 | locus YLR330W, strain CHS5, stronger effect = lower value 1.01 | locus YLR342W, strain FKS1, stronger effect = lower value 1 | locus YLR357W, strain rsc2, stronger effect = lower value 0.969 | locus YLR370C, strain arc18, stronger effect = lower value 1.01 | locus YLR371W, strain rom2, stronger effect = lower value 0.988 | locus YLR384C, strain iki3, stronger effect = lower value 0.988 | locus YLR418C, strain cdc73, stronger effect = lower value 0.972 | locus YML016C, strain PPZ1, stronger effect = lower value 1.01 | locus YML032C, strain rad52, stronger effect = lower value 1.01 | locus YML120C, strain ndi1, stronger effect = lower value 0.994 | locus YML124C, strain tub3, stronger effect = lower value 0.987 | locus YMR058W, strain fet3, stronger effect = lower value 1.01 | locus YMR078C, strain ctf18, stronger effect = lower value 1 | locus YMR125W, strain sto1, stronger effect = lower value 0.987 | locus YMR129W, stronger effect = lower value 0.996 | locus YMR205C, strain PFK2, stronger effect = lower value 1.01 | locus YMR223W, strain ubp8, stronger effect = lower value 0.985 | locus YMR231W, strain pep5, stronger effect = lower value 0.994 | locus YMR307W, strain GAS1, stronger effect = lower value 0.996 | locus YNL067W, strain RPL9B, stronger effect = lower value 1.01 | locus YNL071W, strain lat1, stronger effect = lower value 0.997 | locus YNL183C, strain NPR1, stronger effect = lower value 0.95 | locus YNL209W, strain ssb2, stronger effect = lower value 1.01 | locus YNL233W, strain BNI4, stronger effect = lower value 1.01 | locus YNL248C, strain rpa49, stronger effect = lower value 0.997 | locus YNL250W, strain rad50, stronger effect = lower value 1 | locus YNL271C, strain bni1, stronger effect = lower value 1.01 | locus YNL298W, strain CLA4, stronger effect = lower value 1.01 | locus YNL307C, strain MCK1, stronger effect = lower value 1.01 | locus YNL322C, strain KRE1 (second series), stronger effect = lower value 0.998 | locus YNL322C, strain KRE1, stronger effect = lower value 1.02 | locus YNR049C, strain mso1, stronger effect = lower value 0.988 | locus YNR052C, strain pop2, stronger effect = lower value 0.996 | locus YOL012C, strain htz1 0.946 | locus YOL147C, strain pex11, stronger effect = lower value 0.998 | locus YOR001W, strain rrp6, stronger effect = lower value 1.03 | locus YOR061W, strain CKA2, stronger effect = lower value 1.02 | locus YOR069W, strain VPS5, stronger effect = lower value 1.01 | locus YOR070C, strain gyp1, stronger effect = lower value 1 | locus YOR080W, strain dia2, stronger effect = lower value 1.01 | locus YOR083W, strain WHI5, stronger effect = lower value 1 | locus YOR106W, strain vam3, stronger effect = lower value 1.02 | locus YOR136W, strain idh2, stronger effect = lower value 0.989 | locus YOR144C, strain elg1, stronger effect = lower value 1.01 | locus YOR184W, strain ser1, stronger effect = lower value 1.01 | locus YOR231W, strain MKK1, stronger effect = lower value 1.01 | locus YOR265W, strain rbl2, stronger effect = lower value 0.983 | locus YOR270C, strain vph1, stronger effect = lower value 1.02 | locus YOR290C, strain snf2, stronger effect = lower value 1 | locus YOR316C, strain cot1, stronger effect = lower value 1 | locus YPL051W, strain arl3, stronger effect = lower value 1.01 | locus YPL055C, strain LGE1, stronger effect = lower value 1.03 | locus YPL078C, strain atp4, stronger effect = lower value 1.01 | locus YPL106C, strain sse1, stronger effect = lower value 0.999 | locus YPL240C, strain hsp82, stronger effect = lower value 1 | locus YPL256C, strain CLN2, stronger effect = lower value 1.01 | locus YPR119W, strain clb2, stronger effect = lower value 1 | locus YPR141C, strain kar3, stronger effect = lower value 1 | locus YPR163C, strain tif3, stronger effect = lower value 1.01 | locus YPR167C, strain met16, stronger effect = lower value 1 | strain wtn01, stronger effect = lower value 1
